# From the supplement of paper PMC8728848
# About 410 targets per protein were measured; listed, in parts, are those with the strongest signals and a random draw of the rest.
# B1: FimA-N3 (Actinomyces oris) (protein)
# chain: MHHHHHHSSGVDLGTENLYFQSNAGLQGAQFQLYKAKNAYANTCSNEKEGAPIAINGQTTLTTDAQGAIDIKGLFISDSIDGADRDNQVNAMERCYVLVETKAPAGYVLPAGNGAATPVKVKAGEETTDN
# Columns and labels:
# Assay in all cases: glycan array binding signal (z-score within array); higher = stronger binding
# Settings in all cases: glycan notation: IUPAC condensed, linker removed
# [1] = molecular target: Fuc(a1-2)Gal(b1-3)GalNAc(b1-3)Gal
# Method in brief: (§1)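 The Consortium for Functional Glycomics database supplied 3228 glycan arrays, of which those lacking an available protein sequence were dropped. The binding signal, a within-array Z-score, was averaged across arrays of the same protein sequence and across linkers. Negative scores can be read as non-binding.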
# [2] = molecular target: Fuc(a1-2)Gal(b1-3)GlcNAc(b1-2)Man(a1-3)[Fuc(a1-2)Gal(b1-3)GlcNAc(b1-2)Man(a1-6)]Man(b1-4)GlcNAc(b1-4)[Fuc(a1-6)]GlcNAc
# Method in brief: as §1
# [3] = molecular target: Fuc(a1-2)Gal(b1-4)[Fuc(a1-3)]GlcNAc(b1-3)[Neu5Ac(a2-6)Gal(b1-4)GlcNAc(b1-6)]Gal(b1-4)Glc
# Method in brief: as §1
# [4] = molecular target: Fuc(a1-2)Gal6S(b1-4)Glc6S
# Method in brief: as §1
# [5] = molecular target: Fuc(a1-2)[Gal(a1-3)]Gal(b1-3)GlcNAc(b1-2)Man(a1-3)[Fuc(a1-2)[Gal(a1-3)]Gal(b1-3)GlcNAc(b1-2)Man(a1-6)]Man(b1-4)GlcNAc(b1-4)GlcNAc
# Method in brief: as §1
# [6] = molecular target: Fuc(a1-2)[Gal(a1-3)]Gal(b1-3)GlcNAc(b1-2)Man(a1-3)[Fuc(a1-2)[Gal(a1-3)]Gal(b1-3)GlcNAc(b1-2)Man(a1-6)]Man(b1-4)GlcNAc(b1-4)[Fuc(a1-6)]GlcNAc
# Method in brief: as §1
# [7] = molecular target: Fuc(a1-2)[Gal(a1-3)]Gal(b1-4)[Fuc(a1-3)]GlcNAc(b1-3)GalNAc
# Method in brief: as §1
# [8] = molecular target: Fuc(a1-2)[GalNAc(a1-3)]Gal(b1-4)Glc
# Method in brief: as §1
# [9] = molecular target: Fuc(a1-3)[Gal(b1-4)]GlcNAc
# Method in brief: as §1
# [10] = molecular target: Fuc(a1-3)[GalNAc(b1-4)]GlcNAc6S
# Method in brief: as §1
# Fuc(b1-3)GlcNAc = molecular target: Fuc(b1-3)GlcNAc
# Method in brief: as §1
# [11] = molecular target: Gal(a1-3)Gal(b1-4)GlcNAc(b1-3)GalNAc
# Method in brief: as §1
# [12] = molecular target: Gal(a1-3)Gal(b1-4)[Fuc(a1-3)]GlcNAc(b1-2)Man(a1-3)[Gal(a1-3)Gal(b1-4)[Fuc(a1-3)]GlcNAc(b1-2)Man(a1-6)]Man(b1-4)GlcNAc(b1-4)GlcNAc
# Method in brief: as §1
# [13] = molecular target: Gal(a1-4)Gal(b1-3)GlcNAc(b1-2)Man(a1-3)[Gal(a1-4)Gal(b1-3)GlcNAc(b1-2)Man(a1-6)]Man(b1-4)GlcNAc(b1-4)GlcNAc
# Method in brief: as §1
# [14] = molecular target: Gal(a1-4)Gal(b1-4)GlcNAc(b1-3)Gal(b1-4)Glc
# Method in brief: as §1
# Gal(b1-3)Gal(b1-4)GlcNAc = molecular target: Gal(b1-3)Gal(b1-4)GlcNAc
# Method in brief: as §1
# Gal(b1-3)GalNAc(b1-3)Gal = molecular target: Gal(b1-3)GalNAc(b1-3)Gal
# Method in brief: as §1
# [15] = molecular target: Gal(b1-3)GalNAc(b1-4)Gal(b1-4)Glc
# Method in brief: as §1
# Gal(b1-3)GlcNAc(b1-2)Man = molecular target: Gal(b1-3)GlcNAc(b1-2)Man
# Method in brief: as §1
# [16] = molecular target: Gal(b1-3)GlcNAc(b1-3)Gal(b1-4)GlcNAc(b1-2)[Gal(b1-3)GlcNAc(b1-3)Gal(b1-4)GlcNAc(b1-6)]Man(a1-6)[Gal(b1-3)GlcNAc(b1-3)Gal(b1-4)GlcNAc(b1-2)Man(a1-3)]Man(b1-4)GlcNAc(b1-4)[Fuc(a1-6)]GlcNAc
# Method in brief: as §1
# [17] = molecular target: Gal(b1-3)GlcNAc(b1-3)GalNAc
# Method in brief: as §1
# [18] = molecular target: Gal(b1-3)[Neu5Ac(b2-6)]GalNAc
# Method in brief: as §1
# [19] = molecular target: Gal(b1-4)GalNAc(b1-3)[Fuc(a1-2)]Gal(b1-4)GlcNAc
# Method in brief: as §1
# Gal(b1-4)Glc6S = molecular target: Gal(b1-4)Glc6S
# Method in brief: as §1
# [20] = molecular target: Gal(b1-4)GlcNAc(b1-2)[Gal(b1-4)GlcNAc(b1-4)]Man(a1-3)[Gal(b1-4)GlcNAc(b1-2)[Gal(b1-4)GlcNAc(b1-6)]Man(a1-6)]Man(b1-4)GlcNAc(b1-4)GlcNAc
# Method in brief: as §1
# [21] = molecular target: Gal(b1-4)GlcNAc(b1-3)Gal(b1-4)GlcNAc(b1-2)Man(a1-3)[Gal(b1-4)GlcNAc(b1-3)Gal(b1-4)GlcNAc(b1-2)Man(a1-6)]Man(b1-4)GlcNAc(b1-4)[Fuc(a1-6)]GlcNAc
# Method in brief: as §1
# [22] = molecular target: Gal(b1-4)GlcNAc(b1-3)Gal(b1-4)GlcNAc(b1-3)Gal(b1-4)GlcNAc(b1-3)Gal(b1-4)GlcNAc(b1-3)Gal(b1-4)GlcNAc(b1-2)[Gal(b1-4)GlcNAc(b1-3)Gal(b1-4)GlcNAc(b1-3)Gal(b1-4)GlcNAc(b1-3)Gal(b1-4)GlcNAc(b1-3)Gal(b1-4)GlcNAc(b1-6)]Man(a1-6)[Gal(b1-4)GlcNAc(b1-3)Gal(b1-4)GlcNAc(b1-3)Gal(b1-4)GlcNAc(b1-3)Gal(b1-4)GlcNAc(b1-3)Gal(b1-4)GlcNAc(b1-2)Man(a1-3)]Man(b1-4)GlcNAc(b1-4)[Fuc(a1-6)]GlcNAc
# Method in brief: as §1
# [23] = molecular target: Gal(b1-4)GlcNAc(b1-3)[Fuc(a1-3)GlcNAc(b1-6)]Gal(b1-4)Glc
# Method in brief: as §1
# [24] = molecular target: Gal(b1-4)GlcNAc(b1-6)Gal(b1-4)GlcNAc
# Method in brief: as §1
# Gal3S(b1-4)Glc = molecular target: Gal3S(b1-4)Glc
# Method in brief: as §1
binder,measurement,setting,value
B1,glycan array binding signal (z-score),[1],5.62
same,glycan array binding signal (z-score),[2],-0.196
same,glycan array binding signal (z-score),[3],-0.472
same,glycan array binding signal (z-score),[4],0.307
same,glycan array binding signal (z-score),[5],-0.378
same,glycan array binding signal (z-score),[6],-0.364
same,glycan array binding signal (z-score),[7],0.505
same,glycan array binding signal (z-score),[8],-0.493
same,glycan array binding signal (z-score),[9],-0.369
same,glycan array binding signal (z-score),[10],4.08
same,glycan array binding signal (z-score),Fuc(b1-3)GlcNAc,-0.128
same,glycan array binding signal (z-score),[11],0.243
same,glycan array binding signal (z-score),[12],-0.667
same,glycan array binding signal (z-score),[13],-0.264
same,glycan array binding signal (z-score),[14],-0.388
same,glycan array binding signal (z-score),Gal(b1-3)Gal(b1-4)GlcNAc,0.999
same,glycan array binding signal (z-score),Gal(b1-3)GalNAc(b1-3)Gal,-0.367
same,glycan array binding signal (z-score),[15],3.23
same,glycan array binding signal (z-score),Gal(b1-3)GlcNAc(b1-2)Man,-0.37
same,glycan array binding signal (z-score),[16],2.94
same,glycan array binding signal (z-score),[17],-0.259
same,glycan array binding signal (z-score),[18],-0.563
same,glycan array binding signal (z-score),[19],-0.587
same,glycan array binding signal (z-score),Gal(b1-4)Glc6S,-0.058
same,glycan array binding signal (z-score),[20],-0.618
same,glycan array binding signal (z-score),[21],-0.021
same,glycan array binding signal (z-score),[22],4.26
same,glycan array binding signal (z-score),[23],-0.038
same,glycan array binding signal (z-score),[24],-0.237
same,glycan array binding signal (z-score),Gal3S(b1-4)Glc,0.681
